Assay results: ChEMBL document CHEMBL1961873, “Compounds: GSK PKIS; Assays: Nanosyn kinase panel” (2012)

Legend:
[1] = molecular target: Leukocyte tyrosine kinase receptor (Homo sapiens) (UniProt P29376); settings: at 1 µM;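 note: each value is the mean inhibition of LTK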
[2] = molecular target: Tyrosine-protein kinase Lyn (Homo sapiens) (UniProt P07948); settings: at 0.1 µM
[3] = molecular target: Tyrosine-protein kinase Lyn (Homo sapiens) (UniProt P07948); settings: at 1 µM
[4] = molecular target: Tyrosine-protein kinase Lyn (Homo sapiens) (UniProt P07948); settings: at 0.1 µM; remark: listed apart in the source
[5] = molecular target: Tyrosine-protein kinase Lyn (Homo sapiens) (UniProt P07948); settings: at 1 µM; remark: listed apart in the source
[6] = molecular target: T1, Tyrosine-protein kinase Mer (Homo sapiens) (UniProt Q12866); settings: at 0.1 µM
T1 sequence (whole entry): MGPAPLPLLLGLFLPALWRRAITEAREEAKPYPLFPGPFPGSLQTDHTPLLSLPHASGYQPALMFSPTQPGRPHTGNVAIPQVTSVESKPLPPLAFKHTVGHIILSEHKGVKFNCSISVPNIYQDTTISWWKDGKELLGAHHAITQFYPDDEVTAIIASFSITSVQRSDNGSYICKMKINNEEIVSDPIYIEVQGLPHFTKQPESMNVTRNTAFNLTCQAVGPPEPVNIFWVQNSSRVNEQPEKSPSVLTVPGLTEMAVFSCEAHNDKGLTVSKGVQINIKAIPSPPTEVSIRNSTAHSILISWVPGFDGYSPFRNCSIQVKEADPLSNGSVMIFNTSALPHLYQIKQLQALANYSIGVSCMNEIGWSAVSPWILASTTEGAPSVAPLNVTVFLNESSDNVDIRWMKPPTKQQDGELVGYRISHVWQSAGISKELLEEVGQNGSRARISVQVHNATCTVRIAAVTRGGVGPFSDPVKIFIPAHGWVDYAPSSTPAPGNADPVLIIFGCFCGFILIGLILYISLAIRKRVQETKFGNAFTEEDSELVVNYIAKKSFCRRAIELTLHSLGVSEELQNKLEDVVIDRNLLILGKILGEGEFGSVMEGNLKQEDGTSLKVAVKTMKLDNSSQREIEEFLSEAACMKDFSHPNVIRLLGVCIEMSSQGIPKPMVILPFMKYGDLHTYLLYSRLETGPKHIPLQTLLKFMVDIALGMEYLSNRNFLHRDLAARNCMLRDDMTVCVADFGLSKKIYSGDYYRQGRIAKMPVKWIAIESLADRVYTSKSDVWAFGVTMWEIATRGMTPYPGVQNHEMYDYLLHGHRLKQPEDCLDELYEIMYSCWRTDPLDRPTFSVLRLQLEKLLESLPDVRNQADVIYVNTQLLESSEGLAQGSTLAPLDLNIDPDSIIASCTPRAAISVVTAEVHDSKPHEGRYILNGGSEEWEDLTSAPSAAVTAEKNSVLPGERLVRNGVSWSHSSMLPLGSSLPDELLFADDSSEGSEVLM

[7] = molecular target: T1, Tyrosine-protein kinase Mer (Homo sapiens); settings: at 1 µM
[8] = molecular target: Hepatocyte growth factor receptor (Homo sapiens) (UniProt P08581); settings: at 0.1 µM
[9] = molecular target: Hepatocyte growth factor receptor (Homo sapiens) (UniProt P08581); settings: at 1 µM
[10] = molecular target: T2, Muscle, skeletal receptor tyrosine-protein kinase (Homo sapiens) (UniProt O15146); settings: at 0.1 µM;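 note: values are mean inhibition of MuSK from the GSK PKIS kinase screening panel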
T2 sequence (whole entry): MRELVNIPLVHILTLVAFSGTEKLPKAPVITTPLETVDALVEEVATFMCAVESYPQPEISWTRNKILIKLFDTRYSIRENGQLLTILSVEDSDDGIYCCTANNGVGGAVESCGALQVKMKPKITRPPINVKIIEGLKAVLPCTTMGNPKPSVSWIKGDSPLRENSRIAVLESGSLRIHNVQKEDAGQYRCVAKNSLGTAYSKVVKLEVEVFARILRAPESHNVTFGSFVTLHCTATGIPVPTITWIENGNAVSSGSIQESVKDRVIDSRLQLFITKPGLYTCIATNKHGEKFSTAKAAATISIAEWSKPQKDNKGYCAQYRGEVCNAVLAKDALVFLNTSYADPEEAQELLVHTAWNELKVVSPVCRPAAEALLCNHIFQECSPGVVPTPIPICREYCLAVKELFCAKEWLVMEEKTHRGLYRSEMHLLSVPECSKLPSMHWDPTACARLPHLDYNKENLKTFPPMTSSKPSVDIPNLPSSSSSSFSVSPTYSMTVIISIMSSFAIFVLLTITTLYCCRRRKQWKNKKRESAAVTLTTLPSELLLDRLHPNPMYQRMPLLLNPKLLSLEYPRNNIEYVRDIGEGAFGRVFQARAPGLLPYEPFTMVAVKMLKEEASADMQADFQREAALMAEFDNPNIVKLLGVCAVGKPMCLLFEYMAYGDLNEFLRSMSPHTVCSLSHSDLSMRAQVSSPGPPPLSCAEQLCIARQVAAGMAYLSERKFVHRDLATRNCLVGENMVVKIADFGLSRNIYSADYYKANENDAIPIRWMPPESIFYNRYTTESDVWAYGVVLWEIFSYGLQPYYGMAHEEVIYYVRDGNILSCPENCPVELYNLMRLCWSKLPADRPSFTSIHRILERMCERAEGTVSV

Sequence of Tyrosine-protein kinase Lyn (Homo sapiens) (P07948 2-512 limits assumed): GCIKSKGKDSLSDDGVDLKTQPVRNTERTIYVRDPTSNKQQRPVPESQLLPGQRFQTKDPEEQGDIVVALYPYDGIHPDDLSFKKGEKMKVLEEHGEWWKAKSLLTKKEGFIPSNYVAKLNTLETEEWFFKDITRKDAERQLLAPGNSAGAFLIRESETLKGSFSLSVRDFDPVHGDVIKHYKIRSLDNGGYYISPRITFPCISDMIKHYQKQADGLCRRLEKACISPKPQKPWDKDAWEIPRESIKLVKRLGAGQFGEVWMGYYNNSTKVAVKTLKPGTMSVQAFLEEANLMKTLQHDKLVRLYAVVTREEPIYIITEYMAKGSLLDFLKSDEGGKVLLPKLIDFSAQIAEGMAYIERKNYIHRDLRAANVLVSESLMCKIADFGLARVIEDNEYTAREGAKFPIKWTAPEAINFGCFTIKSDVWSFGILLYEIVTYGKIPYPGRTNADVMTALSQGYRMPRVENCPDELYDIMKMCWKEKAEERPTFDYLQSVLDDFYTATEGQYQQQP
Sequence of Hepatocyte growth factor receptor (Homo sapiens) (P08581 whole entry): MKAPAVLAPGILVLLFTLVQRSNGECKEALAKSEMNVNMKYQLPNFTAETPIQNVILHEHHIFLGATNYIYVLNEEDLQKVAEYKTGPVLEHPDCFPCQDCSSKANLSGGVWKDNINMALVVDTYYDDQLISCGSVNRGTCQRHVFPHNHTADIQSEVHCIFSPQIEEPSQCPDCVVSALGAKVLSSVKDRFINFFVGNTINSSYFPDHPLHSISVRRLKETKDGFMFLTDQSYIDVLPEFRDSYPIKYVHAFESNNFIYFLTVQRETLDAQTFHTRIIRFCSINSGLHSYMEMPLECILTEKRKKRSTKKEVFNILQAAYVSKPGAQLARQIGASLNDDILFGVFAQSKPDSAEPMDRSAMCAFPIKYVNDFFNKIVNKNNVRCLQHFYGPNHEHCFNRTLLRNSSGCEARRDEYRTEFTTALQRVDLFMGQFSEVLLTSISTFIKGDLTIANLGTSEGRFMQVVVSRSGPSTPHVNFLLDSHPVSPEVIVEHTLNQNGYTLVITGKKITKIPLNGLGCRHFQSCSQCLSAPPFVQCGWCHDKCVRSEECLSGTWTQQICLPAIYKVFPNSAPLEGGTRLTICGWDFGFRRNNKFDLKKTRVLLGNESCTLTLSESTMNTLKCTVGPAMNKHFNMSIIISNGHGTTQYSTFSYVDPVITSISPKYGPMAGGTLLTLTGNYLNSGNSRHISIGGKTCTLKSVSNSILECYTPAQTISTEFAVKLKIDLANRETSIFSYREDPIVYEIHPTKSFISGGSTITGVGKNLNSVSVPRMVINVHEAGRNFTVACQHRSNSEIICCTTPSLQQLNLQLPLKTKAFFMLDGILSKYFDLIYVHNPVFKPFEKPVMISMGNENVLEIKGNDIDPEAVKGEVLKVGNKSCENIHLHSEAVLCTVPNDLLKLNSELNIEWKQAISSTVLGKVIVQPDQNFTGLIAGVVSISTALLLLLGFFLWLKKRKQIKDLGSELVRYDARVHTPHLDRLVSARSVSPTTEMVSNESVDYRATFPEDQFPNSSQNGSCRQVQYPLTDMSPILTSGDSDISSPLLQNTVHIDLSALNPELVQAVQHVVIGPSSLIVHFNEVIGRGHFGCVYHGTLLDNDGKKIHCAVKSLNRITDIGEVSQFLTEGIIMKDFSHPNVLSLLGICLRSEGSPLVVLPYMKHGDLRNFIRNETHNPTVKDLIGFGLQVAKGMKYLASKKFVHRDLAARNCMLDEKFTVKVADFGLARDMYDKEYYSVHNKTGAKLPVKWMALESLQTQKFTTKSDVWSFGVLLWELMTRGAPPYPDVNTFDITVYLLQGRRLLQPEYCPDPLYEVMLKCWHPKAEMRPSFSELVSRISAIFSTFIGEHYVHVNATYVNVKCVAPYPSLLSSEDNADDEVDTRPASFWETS
Sequence of Leukocyte tyrosine kinase receptor (Homo sapiens) (P29376 whole entry): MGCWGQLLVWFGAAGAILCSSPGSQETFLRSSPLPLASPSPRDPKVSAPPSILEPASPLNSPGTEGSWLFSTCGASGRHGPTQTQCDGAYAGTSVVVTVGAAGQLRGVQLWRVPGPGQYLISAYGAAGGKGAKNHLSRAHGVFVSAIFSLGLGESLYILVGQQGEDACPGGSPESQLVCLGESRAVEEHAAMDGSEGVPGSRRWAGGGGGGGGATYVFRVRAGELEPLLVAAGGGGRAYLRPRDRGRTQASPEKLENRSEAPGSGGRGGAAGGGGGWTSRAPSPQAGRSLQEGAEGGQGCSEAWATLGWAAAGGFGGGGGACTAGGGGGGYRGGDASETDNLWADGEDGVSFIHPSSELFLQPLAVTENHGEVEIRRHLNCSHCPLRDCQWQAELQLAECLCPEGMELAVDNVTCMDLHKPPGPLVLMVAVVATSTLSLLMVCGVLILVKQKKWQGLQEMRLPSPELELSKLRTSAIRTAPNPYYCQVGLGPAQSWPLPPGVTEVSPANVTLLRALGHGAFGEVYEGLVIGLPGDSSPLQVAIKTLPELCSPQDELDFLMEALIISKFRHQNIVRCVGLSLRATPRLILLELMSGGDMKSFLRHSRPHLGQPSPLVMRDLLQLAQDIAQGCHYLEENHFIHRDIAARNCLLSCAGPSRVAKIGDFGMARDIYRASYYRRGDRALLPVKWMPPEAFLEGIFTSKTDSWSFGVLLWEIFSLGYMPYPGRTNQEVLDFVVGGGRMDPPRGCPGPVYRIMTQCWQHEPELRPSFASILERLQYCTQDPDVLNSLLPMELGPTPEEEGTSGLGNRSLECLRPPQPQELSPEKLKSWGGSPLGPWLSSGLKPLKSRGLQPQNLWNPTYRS

SMILES | inhibition [1] [%] | inhibition [2] [%] | inhibition [3] [%] | inhibition [4] [%] | inhibition [5] [%] | inhibition [6] [%] | inhibition [7] [%] | inhibition [8] [%] | inhibition [9] [%] | inhibition [10] [%]
NC(=O)c1cc(-c2ccc(F)cc2)cc(-c2ccncc2)c1N | 2.67 | 7.55 | 9 | 5 | 5.99 | 1.16 | 0.38 | 3.9 | 8.57 | 3.05
CCC(=O)Nc1ccc(C)c(-c2ccc(C(=O)NCC3CC3)cc2)c1 | 3.92 | 4.52 | 5.05 | 1.69 | 2.75 | 2.88 | 4.95 | 6.02 | 4.29 | 1.96
Fc1ccc(-c2ncn(C3CCNCC3)c2-c2ccnc(Oc3ccc(Oc4ccccc4)cc3)n2)cc1 | 4.33 | 3.46 | 5.25 | 1.56 | 2.92 | 1.43 | 10.6 | 9.38 | 0.02 | 2.43
Fc1ccc(-c2nc3n(c2-c2ccncc2)CCS3)cc1 | 2.85 | 3.56 | 7.36 | 1.97 | 4.29 | 1.16 | 3.24 | 8.26 | 5.29 | 2.08
O=C1Nc2ccc(I)cc2C1=Cc1cc(Br)c(O)c(Br)c1 | 9.99 | 4.2 | 7.49 | 2.6 | 4.55 | 2.32 | 2.36 | 1.23 | 4.15 | 1.59
FC(F)(F)c1cccc(Nc2nccc(-c3cnn4nc(-c5ccccc5)ccc34)n2)c1 | 0.52 | 0.75 | 3.22 | 0.52 | 2.95 | -0.58 | 0.62 | -0.38 | 0.28 | 1.03
NC(=O)Cc1ccccc1Oc1nccc(-c2c(-c3ccc(F)cc3)ncn2C2CCNCC2)n1 | 2.41 | 2.61 | 3.78 | 1.91 | 1.88 | 0.54 | 3.34 | 2.67 | 3.24 | 2.87
O=C(Nc1n[nH]c2nc(-c3ccco3)ccc12)C1CC1 | 1.2 | 2.83 | 4.01 | 1.47 | 3.2 | 2.01 | 1.71 | 4.66 | 5.26 | 5.75
O=C(Nc1n[nH]c2cc(-c3cc(F)ccc3F)ccc12)C1CC1 | 2.7 | 5.22 | 5.51 | 3.27 | 2.53 | 0.82 | 2.71 | 6.12 | 4.36 | 3.35
O=C(Nc1n[nH]c2cc(-c3ccccc3)ccc12)C1CC1 | 9.93 | 5.94 | 9.06 | 2.77 | 5.33 | 1.8 | 5.12 | 0.84 | 5.86 | -0.17
Nc1nccc(-c2c(-c3ccc(F)cc3)ncn2C2CCC(O)CC2)n1 (centres undefined) | 0.8 | 3.13 | 23.6 | 1.4 | 18 | 1.22 | 7.13 | 0.14 | 3.65 | 0.79
COc1cc(Nc2ncc(-c3ccccc3)o2)cc(OC)c1OC | 1.47 | 7.48 | 47.8 | 5.8 | 46.5 | 3.23 | 3.53 | 2.19 | 2.13 | 1.59
COc1ccc2ncn(-c3cc(O[C@H](C)c4ccccc4Cl)c(C(N)=O)s3)c2c1 | 2.89 | 3.82 | 5.65 | 2.15 | 2.91 | 2.41 | 4.42 | 4.37 | 4.23 | 2.62
C/C(Nc1ccc(S(N)(=O)=O)cc1)=C1/C(=O)Nc2ccccc21 | 9.41 | 1.53 | 8.14 | 0.71 | 6.94 | 0.6 | 9.21 | 3.68 | 9.39 | 3.8
COc1cc(C)c(N(C)C(=O)CN(C)C)cc1Nc1nc(Nc2cccc(F)c2C(N)=O)c2cc[nH]c2n1 | 57.5 | 0.96 | 2.25 | -0.16 | 0.99 | 1.74 | 1.94 | -0.92 | 1.68 | 1.6
Cc1nnc(-c2ccc(C)c(-c3ccc(C(=O)NCc4ccc(Cl)cc4)cc3)c2)o1 | 4.02 | 3.85 | 8.64 | 2.14 | 4.87 | 2.04 | 1.93 | 4.09 | 6.08 | 2.38
O=C(Nc1ccc(Oc2ccc3[nH]c(NC(=O)c4ccccc4)nc3c2)cc1)Nc1cc(C(F)(F)F)ccc1F | 3.76 | 5.73 | 27.5 | 3.48 | 23.4 | 1.3 | 3.74 | 4.39 | 19.2 | 13.9

SMILES | inhibition [1] [%] | inhibition [2] [%] | inhibition [3] [%] | inhibition [4] [%] | inhibition [5] [%] | inhibition [6] [%] | inhibition [7] [%] | inhibition [8] [%] | inhibition [9] [%] | inhibition [10] [%]
NS(=O)(=O)c1ccc(N/N=C2\C(=O)Nc3ccc(C(=O)NCCCn4ccnc4)cc32)cc1 | 7.11 | 6.54 | 16.1 | 4.32 | 12.4 | 1.34 | 6.35 | 2.76 | 12 | 4.66
NS(=O)(=O)c1ccc(Nc2cc(-c3ccc(O)c(F)c3)n[nH]2)cc1 | 0.7 | 2.66 | 20 | 0.57 | 17.4 | 1.99 | 13.4 | 0.07 | -2.91 | 5.85
c1ccc(-c2n[nH]cc2-c2ccnc(-c3ccc(OCCN4CCOCC4)cc3)c2)nc1 | -0.95 | 1.31 | 10.2 | 1.54 | 7.34 | 5.12 | 5.39 | 7.49 | 5.59 | 6.97
CN(C)CCOc1ccc(-c2cc(-c3ccc4c(c3)CCC4=NO)c(-c3ccncc3)o2)cc1 | -0.32 | 0.86 | 4.14 | 0.71 | 3.2 | – | 4.1 | 12.9 | 5.81 | -0.04
COc1cccc(/C=N/Nc2ncnc3c2cnn3-c2cccc(OC)c2)c1 | 4.06 | 5.08 | 15.3 | 3.29 | 10.9 | 1.87 | 2.85 | 4.9 | 9.96 | 1.34
COc1ccc2cc(-c3c(-c4ccncc4)nc(-c4ccc(S(C)(=O)=O)cc4C)n3C)ccc2c1 | 5.96 | 6.65 | 22.3 | 3.79 | 16.7 | 2.19 | 9.48 | 2.55 | 4.21 | 3.24
CCS(=O)(=O)c1ccc(OC)c(Nc2ncc(-c3cccc(-c4ccccc4F)c3)o2)c1 | 4.54 | 14.8 | 62.5 | 10.6 | 55.8 | 0.82 | 3 | 2.87 | 3.52 | 2.39
Cc1ccc(C(=O)NC2CCC2)cc1-c1ccc(C(=O)NCC2CC2)cc1 | 2.04 | 3.48 | 2.47 | 2.55 | 1.61 | 2.37 | 6.88 | 3.95 | 6.08 | 2.41
CS(=O)(=O)CCNCc1cc(-c2cc3c(Nc4ccc(OCc5cccc(F)c5)c(Cl)c4)ncnc3s2)cs1 | 6.25 | 5.45 | 6.19 | 2.93 | 6.07 | 4.4 | 8.06 | 7.8 | 6.72 | 2.43
NCc1ccc(-n2c(-c3nonc3N)nc3cnccc32)cc1 | 5.03 | 6.22 | 5.56 | 4.38 | 2.34 | 1.5 | 5.54 | 5.16 | 9.91 | 6.42
CCN(CC)Cc1ccc(Nc2nccc(-c3cnn4ncccc34)n2)cc1 | 9.98 | 3.53 | 11.8 | 2.02 | 9.31 | 2.93 | 9.85 | 7.6 | 10.4 | 6.42
COc1cc(N2CCN(C(C)C)CC2)ccc1Nc1nc(Nc2ccc(F)cc2C(=O)NC[C@@H](O)CO)c2cc[nH]c2n1 | 88.7 | 4.36 | 9.54 | 2.42 | 7 | 0.94 | 3.95 | -1.77 | 3.3 | 1.43
COc1ccc(-c2ccc3c(NC(=O)C4CC4)n[nH]c3n2)cc1 | 1.49 | 1.25 | 5.43 | 0.89 | 5.03 | 0.16 | 3.67 | 1.87 | 7.43 | 0.33
COc1cccc(-n2cnc3c(N/N=C/c4ccncc4)ncnc32)c1 | 0.9 | 7.17 | 47.2 | 6.07 | 41.6 | 0.12 | 4.47 | 0.87 | 6.87 | 2.4
CN(c1ccc(NC(=O)Nc2c(Cl)cccc2Cl)cc1)c1ccnc(Nc2cccc(CS(C)(=O)=O)c2)n1 | 1.45 | 29.7 | 64.8 | 27.1 | 60.9 | 14.6 | 29.6 | 80.8 | 85 | 72.8
CCc1ccc(Oc2nccc(-c3c(-c4ccc(F)cc4)ncn3C3CCNCC3)n2)cc1 | 2.68 | 5.24 | 6.76 | 1.59 | 3.26 | 2.01 | 3.05 | 5.76 | 3.25 | 3.3
Clc1ccc(CNc2nccc(-c3cnn4ncccc34)n2)cc1 | 0.38 | 3.2 | 5.62 | 1.68 | 3.11 | -0.52 | 0.99 | 2.02 | 7.73 | 3.18
